In the library only some 19% were active in any assay of this set; here they are far more common.
IL1B secr inh: blocks inflammasome-driven IL-1 beta release; AID 743279; hit rate 4.7% among 360,000; THP-1 LPS/ATP IL-1B secretion, AlphaLISA, 16 h; stronger effect = lower value; activity change, % at 57.5 µM; in the data active means activity change below about -50%; inconclusive means mostly about -30% to -49%; further: on the % scale 0 is the no-effect control and ±100 the full control effect
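THP-1 cells pretreated 1 hr with compounds (up to 57.5 uM final), then stimulated with LPS (250 ng/mL final) plus ATP (1.25 mM final); secreted IL-1B measured by AlphaLISA after 16 hr, decreased signal indicating inhibition.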
HepG2 tox: kills HepG2 cells in TGF-b inhibitor counter-screen; HepG2 CAGA-GFP viability, ATP luminescence, 18 h; Potency, µM (highest dose often 46.1 µM), inactives show top-dose activity change, negative = cytotoxicity, actives largely listed as cytotoxic; hit rate 0.76% among 410,000; AID 588856; further: potency means the concentration at half of the fitted maximal effect
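CellTiter-Glo luminescence gave cytotoxicity after 18 hours at 37 degrees C. The cells were HepG2 CAGA-GFP in 1% FBS DMEM, stimulated with 500 pg/mL TGF-beta after compound addition. %Activity was normalised to no-cell wells (complete cell-killing) and DMSO (no toxicity), and curves were fitted and classified.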
S-ASM inh: blocks human secretory acid sphingomyelinase; P17405; placental ASM, HMU-PC fluorogenic substrate, 60 min; Potency, µM (series often up to 57.5 µM), for inactives: at the top dose activity change, negative = inhibition, hits mostly inhibitors; hit rate 0.006% among 340,000; AID 504937; further: potency means the concentration at half of the fitted maximal effect
Target sequence (P17405 47-631 limits assumed): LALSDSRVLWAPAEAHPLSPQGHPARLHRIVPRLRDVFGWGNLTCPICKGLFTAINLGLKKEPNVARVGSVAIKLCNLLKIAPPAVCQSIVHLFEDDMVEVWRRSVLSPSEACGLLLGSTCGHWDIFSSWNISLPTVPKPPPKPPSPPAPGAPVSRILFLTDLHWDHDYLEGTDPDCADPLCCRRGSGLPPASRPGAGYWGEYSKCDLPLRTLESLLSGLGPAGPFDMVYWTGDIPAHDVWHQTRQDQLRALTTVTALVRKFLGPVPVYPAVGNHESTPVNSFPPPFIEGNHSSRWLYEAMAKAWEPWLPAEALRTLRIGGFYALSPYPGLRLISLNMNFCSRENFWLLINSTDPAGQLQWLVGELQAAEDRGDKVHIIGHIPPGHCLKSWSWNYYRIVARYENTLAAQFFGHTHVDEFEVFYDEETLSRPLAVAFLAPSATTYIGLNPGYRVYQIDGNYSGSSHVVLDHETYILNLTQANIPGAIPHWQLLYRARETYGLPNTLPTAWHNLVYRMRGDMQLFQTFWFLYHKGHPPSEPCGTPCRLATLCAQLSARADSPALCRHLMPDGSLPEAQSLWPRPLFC
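Fluorescence read-out (Ex 386 nm, Em 447 nm) after stopping the reaction at pH 10. Enzyme: ASM from human placenta; substrate HMU-PC0, 9 uM final; 60 min, 37 °C. Compound preincubation 10 min, ambient temperature.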
TGFb SMAD3 inh: blocks TGF-b signaling; HepG2 CAGA-GFP TGF-b/SMAD3 reporter, GFP fluorescence, 18 h; TGF-beta stimulated, 500 pg/mL final; Potency, µM (titrated, usually from 46.1 µM), for inactives: top-dose activity, negative = inhibition, most hits filed as inhibitors; hit rate 1.2% among 410,000; further: potency means the concentration at half of the fitted maximal effect; on the % scale 0 is the no-effect control and ±100 the full control effect; nearly all actives have a fitted effect of over 65% in size
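HEPG2 CAGA-GFP, 1000 cells/well; 2 h settle, 37 C; cpd via pin tool; TGF-b 500 pg/mL final; 18 h, 37 C; GFP imaging ex488/em500-530; %Activity normalised to -TGF-b and +DMSO controls; CRC fit, curve class.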
DT40 TDP1 CPT: growth inhibition of DT40 Tdp1-/-;hTDP1 cells with camptothecin (screen for TDP1 inhibitors); chicken DT40 Tdp1-/-;hTDP1 cells + 20 nM CPT, ATP luminescence, 48 h; Potency, µM (doses to about 46.2 µM), without a hit: at the top dose activity change, negative = growth inhibition, actives largely listed as inhibitors; hit rate 12% among 420,000; AID 686979; further: potency means the concentration at half of the fitted maximal effect; on the % scale 0 is the no-effect control and ±100 the full control effect; nearly all actives have a fitted effect of over 55% in size
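Chicken DT40 Tdp1-/- cells complemented with human TDP1, 400 cells/well, exposed to compounds plus 20 nM camptothecin for at least 48 h at 37 C; viability read as ATP content by CellTiter-Glo luminescence.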
TDP1 cell noCPT: qHTS for Inhibitors of human tyrosyl-DNA phosphodiesterase 1 (TDP1): qHTS in cells in absence of CPT. DT40 Tdp1-/- hTDP1 cells, no CPT, ATP luminescence, 48 h. AID 686978, 2013. Potency, µM (top dose mostly 46.2 µM), inactives show top-dose activity change, negative = growth inhibition, most hits filed as inhibitors. hit rate 15% among 420,000; further: potency means the concentration at half of the fitted maximal effect; on the % scale 0 is the no-effect control and ±100 the full control effect; nearly all actives have a fitted effect of over 55% in size
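DT40 Tdp1-/-;hTDP1 cells, no CPT (DMSO vehicle only), 400 cells/well; compounds pin-transferred; ≥48 hr, 37 °C; CellTiter-Glo 30 min RT dark, luminescence read.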
Active calls of the source: *; i = inactive; ? = inconclusive; . = no result shown; [ ] = remark or other dose. Unless noted, the call rests on the fitted dose curve; in most records, active means well fitted curve in the direction sought with a large enough effect; inconclusive means small, poorly fitted or top-dose-only effect, or another doubt; inactive means no such curve, though single readings can be large; an effect the other way counts as inactive or inconclusive.

SMILES	IL1B secr inh	HepG2 tox	S-ASM inh	TGFb SMAD3 inh	DT40 TDP1 CPT	TDP1 cell noCPT
CCN(CC)c1ncnc2c1ncn2[C@H]1CN(Cc2ccc(Cl)cc2)C[C@@H](CO)O1	-2.4	-31.5%	.	-16.3%	29.1µM*	16.4µM*
CCC(C)(C)C1CCC2(CC1)NC(=O)N(CC(=O)N(C)CC(=O)Nc1ccccc1C(F)(F)F)C2=O (stereo not given)	i	-14.0%	-4.7%	1.9%	23.1µM*	?
Cc1ccc(C)c(CN2C(=O)c3ccccc3S(=O)c3ccc(C(=O)N4CCC(C)CC4)cc32)c1 (stereo not given)	.	0.5%	.	?	?	23.1µM*
CCN(CC)CCN(C(=O)/C=C/c1cccs1)c1nc2ccc(C)cc2s1	4.8	-4.0%	-10.8%	3.2%	?	6.51µM*
COc1cc2c(cc1OC)C(C)N(C(=O)c1ccc(Cl)c(S(=O)(=O)N3CCCCC3)c1)CC2 (stereo not given)	-16.3	-1.9%	-5.8%	?	20.6µM*	10.3µM*
C=CCc1ccc(OCCCCN2CCC(C)CC2)c(OC)c1	-7.5	-18.6%	10.4%	-10.5%	?	16.4µM*
O=C(N/N=C/c1cc([N+](=O)[O-])ccc1O)c1ccc2c(c1)OCCO2	17.8	-13.0%	-4.0%	-11.0%	2.06µM*	1.46µM*
COCCn1c(=NC(=O)CSCC(=O)N2CCOCC2)sc2ccccc21	i	-7.8%	1.3%	-1.2%	-6.4%	-6.9%
Cc1nc2ccc(NC(=O)CCS(=O)(=O)c3ccccc3)cc2s1	-0.3	2.2%	1.9%	0.2%	9.6%	-10.1%
CCN1C=C(Cc2ccc(OC)cc2)C2=C(C1)C(c1ccc(OC)cc1)C(C#N)=C(N)O2 (stereo not given)	-59.9*	-18.8%	8.4%	14.0%	?	16.4µM*
CN1CCN(C(=O)c2ccc(S(=O)(=O)c3ccc(Br)cc3)cc2)CC1	5.8	11.4%	-1.7%	6.4%	?	18.4µM*
CC(=O)c1ccsc1B(O)O	.	-1.8%	.	-11.0%	-24.1%	-7.8%
CC(C)Nc1ncnc2c1ncn2[C@H]1CN(Cc2ccc(Cl)cc2)C[C@@H](CO)O1	2.3	3.9%	.	-6.6%	?	?
O=C(c1ccc2ccccc2c1)C1CCCN(C(=O)c2cnccn2)C1 (stereo not given)	28.3	5.5%	-0.4%	4.7%	?	-21.6%
CC1Cc2cc(S(=O)(=O)N3CCC(C(=O)N4CCN(c5ccccc5F)CC4)CC3)ccc2N1C(=O)C1CC1 (stereo not given)	-51.5*	-20.0%	1.9%	-23.2%	?	?
Cc1ccc2nc(-c3ccc(NC(=O)CCS(=O)(=O)c4ccccc4)cc3)sc2c1	-23.3	-23.9%	156.8%	-6.1%	?	25.9µM*
COc1cc2c(cc1OC)C(C)N(C(=O)c1ccc(C)o1)CC2 (stereo not given)	-10.0	2.3%	-2.0%	0.0%	25.9µM*	20.6µM*
COc1cc(C(=O)Nc2ccc3nc4n(c(=O)c3c2)CCCC4)ccc1Br	-16.2	5.6%	-3.6%	-13.9%	-22.3%	?
Cc1ccc(-c2noc(CCC(=O)Nc3cccc(C#N)c3)n2)cc1	-4.7	-11.3%	-16.9%	-13.9%	?	18.4µM*
CC1=C(C(=O)Nc2ccccc2C)C(c2ccncc2)n2nc(SCc3ccccc3)nc2N1 (stereo not given)	.	6.2%	.	-2.7%	-11.3%	-8.5%
CSc1c(SCc2ccccc2)cnn(-c2ccccc2)c1=O	-98.1*	-20.9%	-9.8%	-8.1%	?	?
COc1cc(Cl)c(NC(=O)CCc2nc3cccnc3n2-c2ccccc2)c(OC)c1	.	-4.1%	.	-3.1%	?	?
O=C(Nc1cccc(Cl)c1)c1ccc2ncsc2c1	?	-5.3%	-7.0%	-8.0%	?	-7.4%
CC(C)COc1ccc(C(=O)Nc2cc(S(=O)(=O)N3CCOCC3)ccc2N2CCCC2)cc1	2.5	-16.9%	-1.4%	-17.0%	16.4µM*	25.9µM*
CC(=O)N1c2ccc(S(=O)(=O)NCCc3cccc(C)c3)cc2CC1C (stereo not given)	.	-24.2%	.	-28.4%	14.6µM*	14.6µM*
SMILES	IL1B secr inh	HepG2 tox	S-ASM inh	TGFb SMAD3 inh	DT40 TDP1 CPT	TDP1 cell noCPT
O=[N+]([O-])c1ccc(O)c(/C=N/Nc2ccccc2Cl)c1	-52.8*	-7.6%	-9.1%	-24.2%	?	?
CC(C)CCNc1nc(Nc2ccccc2)c2cnn(C)c2n1	.	-103.5%	.	?	23.1µM*	23.1µM*
N#Cc1ccccc1OCC(=O)N1CCc2ccccc2C1	0.0	-8.3%	2.5%	-19.2%	1.0%	-3.7%
CC(C)C(=O)N1CCN(c2ccc(NC(=O)c3ccc(Br)o3)cc2)CC1	-11.7	0.8%	-0.8%	-9.9%	?	-27.0%
Cc1nc(-[n+]2nc(-c3ccncc3)nn2-c2ccccc2)sc1C	?	-68.3%	.	-13.8%	1.46µM*	1.84µM*
COc1ccc(NC(=O)C2(S(=O)(=O)c3ccc(C)cc3)CC2)c(OC)c1	.	-19.4%	.	5.0%	-10.5%	-21.7%
C=C(C)c1cccc(C(C)(C)NC(=O)N2CCN(C(=O)OCC)CC2)c1	8.6	0.1%	.	-1.8%	-11.4%	-11.3%
Cc1ccc(OCc2ccc([N+](=O)[O-])cc2)c([N+](=O)[O-])n1	2.9	-1.0%	3.0%	1.0%	4.1%	-2.2%
CCOc1ccc2[nH]c(=O)c(C(c3nnnn3C3CCCCC3)N3CCN(CC)CC3)cc2c1 (stereo not given)	2.3	-11.5%	206.0%	-25.8%	-28.1%	-16.8%
COc1cc(Cn2c3ccc(NC(=S)NCc4ccc(C)cc4)cc3c(=O)n2C)ccc1F	-29.5	-18.4%	.	?	?	20.6µM*
Cc1ccc(O)c(N=Nc2ccc(S(=O)(=O)N3CCOCC3)cc2)c1	-5.1	-8.1%	-15.3%	-0.9%	2.4%	-15.8%
CSc1ccccc1NC(=O)c1ccc(N2CCCC2=O)cc1	-5.0	11.7%	-0.9%	22.1%	7.2%	7.5%
Cc1ccc(C(=O)NC(C#N)=C(Cl)Cl)cc1	-103.1*	-106.0%	1.1%	?	?	2.31µM*
CC1CC(=O)N(c2ccc(NCCc3ccccc3)c([N+](=O)[O-])c2)C1=O (stereo not given)	-4.9	-1.3%	-12.6%	-7.0%	3.8%	-5.3%

Screening results from PubChem BioAssay.
